The panel holds about 79,000 compounds, 15% with a hit somewhere; the sample as a whole holds those more often. The source made the active and inactive calls. No stated cut-off is given here; in the data, active means growth inhibition above about 70%; inactive means the rest.
Experiment: NCI Yeast Anticancer Drug Screen. Data for the cln2 rad14 strain (AID 165);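 further: 0% = growth equal to vehicle treated cultures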
Conditions: S. cerevisiae cln2 rad14 strain, at 50.0 µM (retest, dose inferred, filed as 5.0), active compounds read high
In short: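 The screen exposed genetically defined yeast (cln2 rad14) to test compounds and scored growth inhibition relative to vehicle-treated controls.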

Structure (SMILES) | growth inhibition
O=[N+]([O-])c1ccc(N2N=NC(CN3CCOCC3)C2N2CCOCC2)cc1 (stereo not drawn) | 28% (inactive)
FC(F)(F)c1ccccc1NC(=S)SCc1ccco1 | 17% (inactive)
O=C(c1ccc(Cl)cc1)C1N=NCC1c1ccccc1 (stereo not drawn) | 59% (inactive)
COc1cc(C2c3cc4c(cc3[C@@H](OCCN)[C@H]3COC(=O)C23)OCO4)cc(OC)c1O (stereo partly drawn) | 28% (inactive)
CC(C)(C)c1cc2c(c(C(C)(C)C)c1O)CC(=O)O2 | 64% (inactive)
CCCCCCCCCCCCCCCCCCSSCCCCCCCCCCCCCCCCCC | 4% (inactive)
c1ccc2c(c1)OCC(CNCCNCC1COc3ccccc3O1)O2 (stereo not drawn) | 63% (inactive)
CC(=O)C(C(C)=O)C1C=CC=CC=C1 | 77% (active)
c1ccc2c(c1)ccc1c[n+]3c4ccccc4ccc3n12 | 91% (active)
CC(=O)C(=C(I)I)c1ccccc1 | 34% (inactive)
O=C1c2ccccc2CN1Cc1ccc(Cl)c(Cl)c1 | 81% (active)
CC1CC(N)=NC1C(=O)NCCC#N (stereo not drawn) | 2% (inactive)
CC(=O)CC(C)=NCCN=C(C)CC(C)=O.[Pd] | 41% (inactive)
CCOc1ccccc1NC1=C(Cl)C(=O)c2ccccc2C1=O | 98% (active)
CCN1C2=NCCN2S(=O)(=O)c2ccccc21 | 10% (inactive)
O=C(Cc1nc2ccccc2s1)C(=O)Nc1ccc(Cl)cc1 | 2% (inactive)
O=C(CCn1[nH]c(=O)c(Cl)c(Cl)c1=O)NNc1ccc([N+](=O)[O-])cc1[N+](=O)[O-] | 1% (inactive)
COc1cccc(C2c3cc4c(cc3OC(NNc3ccccc3)C2C)OCO4)c1OC (stereo not drawn) | 90% (active)

Reference: PubChem BioAssay (NCI)
